# Only a selection was taken, and hits are over-represented in it overall.
# BL2 CD40 inh – CD40 pathway inhibition in BL2 cells; BL2 NF-kB luciferase reporter, CD40L-induced, 4 h; inhibition, % at 10 µM; actives 0.94% (n = 83,000);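 active means mean inhibition of at least 50% with a set share of replicates also reaching that level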
# A number is an active result; 0 = inactive.
SMILES,BL2 CD40 inh
CC1OC(OC2C(O)CC(OC3C(O)CC(OC4CCC5(C)C(CCC6C5CCC5(C)C(C7=CC(=O)OC7)C(O)CC65O)C4)OC3C)OC2C)CC(O)C1O (stereo not drawn),57.6
CC(=O)OC1C(=O)OCC23CCC4(C)OC4C2OC2CC(OC(=O)C=CC=CC(=O)OCCC1C)C3(C)C21CO1 (stereo not drawn),67.7
N#Cc1ccc(-c2ccc([C@H]3[C@H]4CN(C(=O)Cc5ccccc5)CCCCN4[C@H]3CO)cc2)cc1,0
C=CCN1[C@@H]2CN(C(=O)NC(C)C)C[C@H]1C2c1ccc(Br)cc1 (stereo partly drawn),0
c1ccc2sc(C3(N4CCCC4)CCCCC3)cc2c1,0
CN1[C@@H]2CN(S(C)(=O)=O)C[C@H]1C2c1ccccc1 (stereo partly drawn),0
COc1ccc(OC(=O)N(C)C[C@H]2OCc3ccccc3-c3c(n(C)c4ccccc34)C(=O)N([C@@H](C)CO)C[C@@H]2C)cc1,0
Cc1nn(Cc2ccccc2)c(Cl)c1C(=O)OCC(=O)N1CCCC1,0
CCCN(CCC)[C@@H]1CCc2c(OC)cccc2[C@@H]1C,0
C[C@]12CC[C@H](O)C[C@@H]1CC[C@H]1[C@H]3CCC(=O)[C@@]3(C)CC[C@@H]12,0
COP(=S)(OC)SCN1C(=O)c2ccccc2C1=O,32.1
COC(=O)[C@H]1[C@H](CO)[C@H]2Cn3c(ccc(/C=C/c4ccccc4)c3=O)[C@@H]1N2CC1CCCC1,0
C/C=C/c1ccc(C2[C@@H]3CN(Cc4cocn4)C[C@H]2N3)cc1 (stereo partly drawn),0
CN(C)CC#Cc1ccc([C@@H]2[C@H](CO)N3CCCCN(C(=O)Cc4ccccn4)C[C@@H]23)cc1,0

# Assay outcomes (PubChem BioAssay)
